PubChem BioAssay (Tox21)
Inconclusive results are not listed. Activity calls are given as the source filed them. Calls come from the whole dose curve; as a rule, active = well fitted curve in the direction sought with a large enough effect in the repeat runs; inconclusive = weak or mixed curves; inactive = no such curve, though single readings can be large; an effect the other way counts as inactive or inconclusive.

Experiments:
[1] = qHTS RealTime-Glo MT Cell Viability Assay in HepG2 cells - 40 hour (AID 1224870); note: nearly all actives have a fitted effect of over 50% in size
In short: (§1)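 HepG2 cells (600/well) mixed with RealTime-Glo MT reagent, settled 5 h at 37 C/5% CO2 before compound addition. Nonlytic NanoLuc luminescence from viable-cell prosubstrate reduction read repeatedly during 40 h treatment at 37 C.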

[2] = A CellTox Green Cytotoxicity Assay to monitor cytotoxicity in HEK293 cells - 40 hour (AID 1224871); note: nearly all actives have a fitted effect of over 45% in size
In short: (§2)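 Cytotoxicity was tracked continuously in HEK293 cells by a DNA-binding dye excluded from viable cells. Compounds were transferred in DMSO 5 h after seeding; fluorescence was recorded at intervals up to 40 h.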

[3] = qHTS RealTime-Glo MT Cell Viability Assay in HEK293 cells - 16 hour (AID 1224872); note: top concentration of the series differs between compounds; nearly all actives have a fitted effect of over 50% in size
In short: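 Quantitative high-throughput screen of the Tox21 10K library in HEK293: cells and RealTime-Glo reagents plated together, compound added at 5 h, luminescence monitored through 40 h at 37 C.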

[4] = qHTS RealTime-Glo MT Cell Viability Assay in HepG2 cells - 8 hour (AID 1224873); note: nearly all actives have a fitted effect of over 55% in size
In short: as §1

[5] = qHTS RealTime-Glo MT Cell Viability Assay in HEK293 cells - 40 hour (AID 1224874); settings: RealTime-Glo luminescence; max response: hits give low values; note: nearly all actives have a fitted effect of over 50% in size
In short: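 Nonlytic bioluminescent viability monitoring. HEK293 at 600 cells/well with reagent; 5 h settle; compound transfer by pintool; plates held at 37 C and read at set time points.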

[6] = A CellTox Green Cytotoxicity Assay to monitor cytotoxicity in HEK293 cells - 24 hour (AID 1224875); note: series mostly up to about 77 µM; nearly all actives have a fitted effect of over 45% in size
In short: as §2

[7] = A CellTox Green Cytotoxicity Assay to monitor cytotoxicity in HepG2 cells - 16 hour (AID 1224876); note: nearly all actives have a fitted effect of over 45% in size
In short: (§3)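 Real-time, homogeneous cytotoxicity readout: dead-cell DNA staining by CellTox Green in HepG2 monolayers, fluorescence measured at timed intervals up to 40 h of continuous compound exposure.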

[8] = qHTS RealTime-Glo MT Cell Viability Assay in HepG2 cells - 32 hour (AID 1224877); note: nearly all actives have a fitted effect of over 55% in size
In short: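 Compound treatment began 5 h after plating HepG2 cells (600/well) with NanoLuc luciferase and prosubstrate. Plates stayed at 37 C for 40 h; luminescence was captured at six time points, 0 h through 40 h.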

[9] = A CellTox Green Cytotoxicity Assay to monitor cytotoxicity in HepG2 cells - 24 hour (AID 1224878); note: nearly all actives have a fitted effect of over 45% in size
In short: as §3

[10] = A CellTox Green Cytotoxicity Assay to monitor cytotoxicity in HepG2 cells - 40 hour (AID 1224879); note: nearly all actives have a fitted effect of over 40% in size
In short: as §3
% is set by controls: 0 for no effect and ±100 for the full control effect.

CCCCNc1ccccc1
inactive: Potency [1] | Potency [2] | Potency [3] | outcome [4] | max response [5] 2.6% | Potency [6] | Potency [7] | Potency [8] | Potency [9] | Potency [10]

O=C1CC2(CCCC2)CC(=O)N1
inactive: Potency [1] | Potency [2] | Potency [3] | outcome [4] | max response [5] 3.72% | Potency [6] | Potency [7] | Potency [8] | Potency [9] | Potency [10]

OCC(O)[C@@H](O)[C@H](O)[C@H](O)CO[C@H]1O[C@H](CO)[C@@H](O)[C@H](O)[C@H]1O (stereo not given in full)
inactive: Potency [1] | Potency [2] | Potency [3] | outcome [4] | max response [5] -0.563% | Potency [6] | Potency [7] | Potency [8] | Potency [9] | Potency [10]

CCCCCCCCCCCl
inactive: Potency [1] | Potency [2] | Potency [3] | outcome [4] | max response [5] 6.94% | Potency [6] | Potency [7] | Potency [8] | Potency [9] | Potency [10]

CO[Si](CCCNCCC[Si](OC)(OC)OC)(OC)OC
inactive: Potency [1] | Potency [2] | Potency [3] | outcome [4] | max response [5] 5.67% | Potency [6] | Potency [7] | Potency [8] | Potency [9] | Potency [10]

C=C(C)C1CC=C(C)C(O)C1 (stereo not given)
inactive: Potency [1] | Potency [2] | Potency [3] | outcome [4] | max response [5] 9.55% | Potency [6] | Potency [7] | Potency [8] | Potency [9] | Potency [10]

CC(=O)c1ccc(C)cc1
inactive: Potency [1] | Potency [2] | Potency [3] | outcome [4] | max response [5] -0.83% | Potency [6] | Potency [7] | Potency [8] | Potency [9] | Potency [10]

NCCNC(=O)c1ccc(Cl)cn1
inactive: Potency [1] | Potency [2] | Potency [3] | outcome [4] | max response [5] 0.469% | Potency [6] | Potency [7] | Potency [8] | Potency [9] | Potency [10]

C=CC(=O)OCCCCCC
inactive: Potency [1] | Potency [2] | Potency [3] | outcome [4] | max response [5] -6.6% | Potency [6] | Potency [7] | Potency [8] | Potency [9] | Potency [10]

Nc1cc(N)cc(C(=O)O)c1
inactive: Potency [1] | Potency [2] | Potency [3] | outcome [4] | max response [5] 8.18% | Potency [6] | Potency [7] | Potency [8] | Potency [9] | Potency [10]

O=c1[nH]c2ccccc2c(=O)n1CCCl
inactive: Potency [1] | Potency [2] | Potency [3] | outcome [4] | max response [5] 3.48% | Potency [6] | Potency [7] | Potency [8] | Potency [9] | Potency [10]

CC(C=O)Cc1ccc(C(C)C)cc1 (stereo not given)
inactive: Potency [1] | Potency [2] | Potency [3] | outcome [4] | max response [5] 18.5% | Potency [6] | Potency [7] | Potency [8] | Potency [9] | Potency [10]

COC[C@H](c1ccc(C(F)(F)F)cc1)N1CCN(C2(C)CCN(C(=O)c3c(C)ncnc3C)CC2)C[C@H]1C
inactive: Potency [1] | Potency [2] | Potency [3] | outcome [4] | max response [5] -19.9% | Potency [6] | Potency [7] | Potency [8] | Potency [9] | Potency [10]

NS(=O)(=O)c1cc(C2(O)NC(=O)c3ccccc32)ccc1Cl (stereo not given)
inactive: Potency [1] | Potency [2] | Potency [3] | outcome [4] | max response [5] 1% | Potency [6] | Potency [7] | Potency [8] | Potency [9] | Potency [10]

OC/C=C/c1ccccc1
inactive: Potency [1] | Potency [2] | Potency [3] | outcome [4] | max response [5] 21.7% | Potency [6] | Potency [7] | Potency [8] | Potency [9] | Potency [10]

CCCCCCOC(=O)CC(CC(=O)OCCCCCC)(OC(=O)CCC)C(=O)OCCCCCC
inactive: Potency [1] | Potency [2] | Potency [3] | outcome [4] | max response [5] 15.3% | Potency [6] | Potency [7] | Potency [8] | Potency [9] | Potency [10]

NC(N)=NS(=O)(=O)c1ccc(N)cc1
inactive: Potency [1] | Potency [2] | Potency [3] | outcome [4] | max response [5] -4.08% | Potency [6] | Potency [7] | Potency [8] | Potency [9] | Potency [10]

COc1cc(C)cc(O)c1
inactive: Potency [1] | Potency [2] | Potency [3] | outcome [4] | max response [5] -14.5% | Potency [6] | Potency [7] | Potency [8] | Potency [9] | Potency [10]

C=CCOc1nc(OCC=C)nc(OCC=C)n1
inactive: Potency [1] | Potency [2] | Potency [3] | outcome [4] | max response [5] 11.1% | Potency [6] | Potency [7] | Potency [8] | Potency [9] | Potency [10]

Nc1nc2c(ncn2CCC(CO)CO)c(=O)[nH]1
inactive: Potency [1] | Potency [2] | Potency [3] | outcome [4] | max response [5] 0.17% | Potency [6] | Potency [7] | Potency [8] | Potency [9] | Potency [10]

CCO[Si](C)(OCC)OCC
inactive: Potency [1] | Potency [2] | Potency [3] | outcome [4] | max response [5] 3.57% | Potency [6] | Potency [7] | Potency [8] | Potency [9] | Potency [10]

COC(=O)c1ccc(C(=O)OC)c(C(=O)OC)c1
inactive: Potency [1] | Potency [2] | Potency [3] | outcome [4] | max response [5] 1.35% | Potency [6] | Potency [7] | Potency [8]

C=CC(=O)N1CCOCC1
inactive: Potency [1] | Potency [2] | Potency [3] | outcome [4] | max response [5] -1.69% | Potency [6] | Potency [7] | Potency [8] | Potency [9] | Potency [10]

COc1nc(C)nc(N)n1
inactive: Potency [1] | Potency [2] | Potency [3] | outcome [4] | max response [5] -1.44% | Potency [6] | Potency [7] | Potency [8] | Potency [9] | Potency [10]

CCN(CC)C(=O)c1ccc(O)c(OC)c1
inactive: Potency [1] | Potency [2] | Potency [3] | outcome [4] | max response [5] 1.73% | Potency [6] | Potency [7] | Potency [8] | Potency [9] | Potency [10]

NS(=O)(=O)c1cc2c(cc1C(F)(F)F)NC(Cc1ccccc1)NS2(=O)=O (stereo not given)
inactive: Potency [1] | Potency [2] | Potency [3] | outcome [4] | max response [5] -7.67% | Potency [6] | Potency [7] | Potency [8] | Potency [9] | Potency [10]

COC(=O)CCCC(=O)O
inactive: Potency [1] | Potency [2] | Potency [3] | outcome [4] | max response [5] 10.9% | Potency [6] | Potency [7] | Potency [8] | Potency [9] | Potency [10]

N#CCc1ccccc1[N+](=O)[O-]
inactive: Potency [1] | Potency [2] | Potency [3] | outcome [4] | max response [5] 9.34% | Potency [6] | Potency [7] | Potency [8] | Potency [9] | Potency [10]

O=Cc1ccccc1[N+](=O)[O-]
inactive: Potency [1] | Potency [2] | Potency [3] | outcome [4] | max response [5] -5.52% | Potency [6] | Potency [7] | Potency [8] | Potency [9] | Potency [10]

CNc1ncnc2nc[nH]c12
inactive: Potency [1] | Potency [2] | Potency [3] | outcome [4] | max response [5] 3.96% | Potency [6] | Potency [7] | Potency [8] | Potency [9] | Potency [10]

CC(CCO)CCCC(C)(C)O (stereo not given)
inactive: Potency [1] | Potency [2] | Potency [3] | outcome [4] | max response [5] -6.84% | Potency [6] | Potency [7] | Potency [8] | Potency [9] | Potency [10]

O=C(O)CCNC(=O)c1ccc(N=Nc2ccc(O)c(C(=O)O)c2)cc1
inactive: Potency [1] | Potency [2] | Potency [3] | outcome [4] | max response [5] -0.519% | Potency [6] | Potency [7] | Potency [8] | Potency [9] | Potency [10]

CC12CCC(CC1=O)C2(C)C (stereo not given)
inactive: Potency [1] | Potency [2] | Potency [3] | outcome [4] | max response [5] -2.19% | Potency [6] | Potency [7] | Potency [8] | Potency [9] | Potency [10]

CC(=O)NC(Cc1ccccc1)C(=O)O (stereo not given)
inactive: Potency [1] | Potency [2] | Potency [3] | outcome [4] | max response [5] 5.56% | Potency [6] | Potency [7] | Potency [8] | Potency [9] | Potency [10]

O=S(=O)(c1cccc2cnccc12)N1CCCNCC1
inactive: Potency [1] | Potency [2] | Potency [3] | outcome [4] | max response [5] 8.06% | Potency [6] | Potency [7] | Potency [8] | Potency [9]

OC1OC[C@@H](O)[C@H](O)[C@H]1O (stereo not given in full)
inactive: Potency [1] | Potency [2] | Potency [3] | outcome [4] | max response [5] 0.611% | Potency [6] | Potency [7] | Potency [8] | Potency [9] | Potency [10]

O=S(=O)(O)c1ccccc1O
inactive: Potency [1] | Potency [2] | Potency [3] | outcome [4] | max response [5] 8.61% | Potency [6] | Potency [7] | Potency [8] | Potency [9] | Potency [10]

Cc1cc(C)c(NC(=O)CN(CC(=O)O)CC(=O)O)c(C)c1Br
inactive: Potency [1] | Potency [2] | Potency [3] | outcome [4] | max response [5] -1.32% | Potency [6] | Potency [7] | Potency [8] | Potency [9] | Potency [10]

Nc1ncnc2c1ncn2Cc1c(F)cccc1Cl
inactive: Potency [1] | Potency [2] | Potency [3] | outcome [4] | max response [5] -12.1% | Potency [6] | Potency [8] | Potency [9] | Potency [10]

CCCCCCCCC=O
inactive: Potency [1] | Potency [2] | Potency [3] | outcome [4] | max response [5] -0.417% | Potency [6] | Potency [8]

CC1=CC(C)C(C=O)C(C)C1 (stereo not given)
inactive: Potency [1] | Potency [2] | Potency [3] | outcome [4] | max response [5] 4.71% | Potency [6] | Potency [8] | Potency [9] | Potency [10]

Nc1ccc2cc(S(=O)(=O)O)ccc2c1
inactive: Potency [1] | Potency [2] | Potency [3] | outcome [4] | max response [5] -14% | Potency [6] | Potency [7] | Potency [8] | Potency [10]

Cc1ccccc1Br
inactive: Potency [1] | Potency [2] | Potency [3] | outcome [4] | max response [5] 5.36% | Potency [6] | Potency [8] | Potency [9] | Potency [10]

CCc1cc(S(=O)(=O)O)c2cc(C(C)C)cccc1-2
inactive: Potency [1] | Potency [2] | Potency [3] | outcome [4] | max response [5] 7.39% | Potency [6] | Potency [7] | Potency [8] | Potency [9] | Potency [10]
